We go through 40 molecules from PubChem BioAssay (NCI).

Compounds without any hit were thinned out: in the full panel of roughly 83,000, 20% have a hit.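 Cell lines were cultured in 96-well plates, exposed to a single compound concentration, and assessed for percent growth 48 hours later.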 The source made the active and inactive calls.

The experiment relates to HT29 colon. The experiment can be described thus: NCI-60 one-dose screen, 48 h (100 = growth as untreated, 0 = no growth, -100 = all killed). Particulars: 10 µM unless noted. As for the experimental part:
Growth inhibition of the HT29 human tumor cell line is measured as a screen for anti-cancer activity. Cells are grown in 96 well plates and exposed to the test compound for 48 hours. Compounds are tested at a single concentration, which is 10^-5 M for most compounds. The reported endpoint is percent growth (GI% or GIPRCNT), where numbers from 0 - 100% represent growth inhibition, and numbers from -100% - 0 represent cell death. For example, a value of 40 represents 60% growth inhibition. A value of 0 means no net growth occurred over the course of the experiment. A value of -40 indicates 40% of cells at the beginning of the experiment died by the end of the experiment. A value of -100 means all cells are dead at the end of the experiment.
NCI-60 Human Tumor Cell Lines Screen was performed using the standard one-dose NCI protocol, which is described in more detail at https://dtp.cancer.gov/discovery_development/nci-60/default.htm.
Compounds with GIPRCNT values below 10 were considered active. Activity score was based on GIPRCNT using the following formula: […]
Score is 0 for GIPRCNT values of 100 or above, 50 for GIPRCNT values of 0, and 100 for GIPRCNT values of -100.
For the molecule `Cc1ccc(-c2cc3nc(C(Cl)Cl)nc(-c4ccccc4C)n3n2)cc1`, the growth is 8.13% (active). Take `COc1cccc(/C=C/C(=O)Nc2cc(OC)c3c(c2)OCO3)c1`: the growth is 92.1% (inactive). The same measure for `COC(=O)c1nc(-c2ccccc2)oc1S(=O)(=O)N1CCN(c2cccc(Cl)c2)CC1`: 50.8% (inactive); for `COc1ccc(-n2c(-c3ccccc3)c(-c3ccccc3)c3c(SCC(=O)N/N=C/c4ccc(Cl)cc4)ncnc32)cc1`: 94.4% (inactive).

`Cc1c(C(N)=O)sc2c1c(=O)n(Cc1ccccc1)c1nnc(Nc3ccccc3)n21`: the growth is 94.3% (inactive). As to `Cc1[nH]c2ccc(F)cc2c1CCNC(=O)C1CCN(C(=O)c2ccccc2)C1` (stereo not given), the growth was 101% [25 µM] (inactive). With `O=C(CSc1nc2ccccc2[nH]1)Nc1ccc(-c2nc3ccccc3s2)c(Cl)c1`, the growth is 14.7% (inactive).

As for `CN1C(=O)N(C)C2C1NN=c1s/c(=C\c3cccnc3)c(=O)n12` (stereo not given), the growth is 49.1% (inactive). In the case of `COc1ccc(/C=C2\CN(Cc3cn(CCNc4ccnc5cc(Cl)ccc45)nn3)C/C(=C\c3ccc(OC)c(OC)c3)C2=O)cc1OC`, the growth was -42.4% (active). Take `c1ccc(-c2nnc(-c3ccccn3)s2)nc1`: the growth is 104% (inactive). The figure for `Cn1c(=O)cc(NC(=O)CN2CCN(c3cc4c(cc3F)c(=O)c(C(=O)O)cn4C3CC3)CC2)[nH]c1=O` is 103% (inactive). For the molecule `C=C1C(=O)O[C@H]2[C@H]1CC/C(Cn1cc(CNC(=O)c3cc4ccccc4[nH]3)nn1)=C\CC[C@@]1(C)O[C@@H]21`, the growth was 11.4% (inactive). The figure for `N=C(N)c1ccc(-c2cc(Cl)cc(Cl)c2)cn1` is 55.5% (inactive). On to `O=C(C1=Cc2cc3ccccc3n2Cc2cnnn21)c1ccccc1`, for which the growth is 7.8% (active). For the molecule `Brc1cccc(-c2cc(-c3ccc4c(c3)OCCCO4)[nH]n2)c1`, the growth was 12.7% [25 µM] (inactive).

`CCN(CC)CCC(CNc1ccnc2cc(Cl)ccc12)c1ccccc1` (stereo not given): the growth is 7.02% (active). The same measure for `Nc1nc(Nc2cc(Cl)cc(Cl)c2)nn1S(=O)(=O)c1ccc2ccccc2c1`: 39.8% (inactive); for `CCN(CC)c1ccc2[nH]c3c(C(N)=O)cc(=O)c(=O)c=3oc2c1`: 5.89% (active). The same measure for `COC1=C(OC)C(=O)C(CCCCCCCCCC[P+](c2ccccc2)(c2ccccc2)c2ccccc2)=C(C)C1=O`: -10.6% (active); for `C=C1c2nc3ccccc3n2C=C(c2ccc(Cl)cc2)N1Cc1ccccc1`: 77.4% (inactive); for `Cc1cc(N/N=C/c2nc(-c3ccccc3)oc2C)c2cc(Cl)ccc2n1`: -78.1% (active). The figure for `Cc1ccc(N2CCN(C(C)C(N)=O)CC2)cc1` (stereo not given) is 118% (inactive).

For `COc1ccc(-c2nc(-c3nc4cc(C)c(C)cc4[nH]3)cc3c2[nH]c2ccccc23)cc1`, the growth was 1.21% (active).

On to `COc1ccc(/C(C#N)=C/c2cc(OC)c(OC)c(OC)c2)cc1`, for which the growth was 9.49% (active). For the molecule `O=C1CS/C(=N\Nc2cc(=O)[nH]c3ccccc23)N1c1ccccc1`, the growth is 98.6% (inactive).

For `CC1=NC2=CC=CC3=NC(C(Cl)(Cl)Cl)=NC(=N1)N23`, the growth was 60% (inactive). In the case of `COc1ccc(Nc2[nH]n3c(=O)cc(-c4ccccc4)nc3c2C(=O)Nc2ccc(C)cc2)c(OC)c1`, the growth is 112% (inactive). As for `CCOC(=O)CN1/C(=N/c2sc3c(c2C(=O)OCC)CCN(C(=O)OCC)C3)SC(=O)/C1=C\C(=O)OC`, the growth is 61.2% (inactive).

Turning to `NC(=O)CCCN1C/C(=C\c2ccccc2)C(=O)c2ccccc21`, the growth is 93.2% (inactive). Consider `CC(C)(C)N1CCC1C(N)=O` (stereo not given), for which the growth is 109% (inactive).

In the case of `C=CCn1cc(-c2nc3ccccc3s2)c2cc(-c3ccc4c5c(cccc35)C(=O)N(CCN3CCNCC3)C4=O)ccc21`, the growth was 11% (inactive). Regarding `CCN(CC)c1ccc(C(=N)c2ccc(N(CC)CC)cc2)cc1`, the growth was -10.5% (active). On to `CC(C)NCCCNC1=C(Cl)C(=O)c2ccccc2C1=O`, for which the growth is 83.1% (inactive).

In the case of `Cc1ccc(S(=O)(=O)n2cc(C(=O)C(=O)Nc3ccncc3)c3ccccc32)cc1`, the growth was 6.07% (active).

Regarding `Brc1ccc(-c2[nH]ncc2-c2c[nH]c3ccccc23)cc1`, the growth was 109% (inactive). The figure for `Cc1ccc(C(=O)NCCCNc2nccc(-n3ccc4cccnc43)n2)cc1` is 106% (inactive); for `COc1ccc(C(=O)c2cc(OC)c(OC)c(OC)c2OC)cc1O` it is 55.6% (inactive); for `COc1ccc(Nc2[nH]n3c(=O)cc(C)nc3c2C(N)=O)c(OC)c1` it is 92.2% (inactive). The figure for `Cc1ccc2[nH]c(=O)c3c(c2c1)Oc1ncn2nc(-c4ccco4)nc2c1C3c1ccc(Cl)cc1` (stereo not given) is 101% (inactive); for `O=C1/C(=C/c2ccccc2)Oc2ccc(O)c(I)c21` it is 105% (inactive).
